# Legend:
# [1] = biological target: POU1 (OCT1 POU domain) (human, UniProt P14859 260-458); assay: EMSA-SELEX-seq; no BOB1; 20 mM Tris-HCl pH 7.6, 140 mM NaCl, 10% glycerol, 0.5 mM EDTA, 0.05% Triton X-100, 0.1 mg/mL BSA, 0.1 mg/mL poly(dI-dC), 5 mM DTT, room temperature, 20 min; high values mean tight binding; conditions: protein: recombinant; dsDNA, one strand shown
# In short: (§1)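 With or without 28 ng coactivator protein, 30 ng of tagged POU-domain protein was combined with 300 ng of a PCR-amplified double-stranded random 35-nt library in 20 μL Tris–HCl pH 7.6 binding buffer for 20 min at RT. The protein came from E. coli BL21 and had been purified under denaturing conditions and renatured. Four rounds of cutting complex bands from native 6% PAGE, elution and PCR amplification preceded Illumina sequencing. The binding preference figure is the percentage of sequenced 8-mers matching a motif pattern.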
# [2] = biological target: T1, POU2 (OCT2 POU domain) (human, UniProt P09086 175-386); assay: as above; conditions: protein: recombinant; dsDNA, one strand shown
# T1 sequence: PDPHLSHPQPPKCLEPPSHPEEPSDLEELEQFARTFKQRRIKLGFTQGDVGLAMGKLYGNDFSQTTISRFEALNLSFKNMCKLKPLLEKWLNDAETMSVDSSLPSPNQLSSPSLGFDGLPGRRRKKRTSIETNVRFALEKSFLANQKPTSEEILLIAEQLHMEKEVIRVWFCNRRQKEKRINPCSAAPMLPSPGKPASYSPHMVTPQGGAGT
# In short: as §1
# [3] = biological target: POU1 (OCT1 POU domain);BOB1 (OBF1, OCA-B) (human;human, UniProt P14859;Q16633 260-458;1-256, |); assay: EMSA-SELEX-seq; with BOB1 (ternary complex band); 20 mM Tris-HCl pH 7.6, 140 mM NaCl, 10% glycerol, 0.5 mM EDTA, 0.05% Triton X-100, 0.1 mg/mL BSA, 0.1 mg/mL poly(dI-dC), 5 mM DTT, room temperature, 20 min; high values mean tight binding; conditions: protein: recombinant;recombinant; copies: 1;1; dsDNA, one strand shown
# In short: as §1
# [4] = biological target: T2, POU2 (OCT2 POU domain);BOB1 (OBF1, OCA-B) (human;human, UniProt P09086;Q16633 175-386;1-256, |); assay: as above; conditions: protein: recombinant;recombinant; copies: 1;1; dsDNA, one strand shown
# T2 sequence 1: T1 sequence
# T2 sequence 2: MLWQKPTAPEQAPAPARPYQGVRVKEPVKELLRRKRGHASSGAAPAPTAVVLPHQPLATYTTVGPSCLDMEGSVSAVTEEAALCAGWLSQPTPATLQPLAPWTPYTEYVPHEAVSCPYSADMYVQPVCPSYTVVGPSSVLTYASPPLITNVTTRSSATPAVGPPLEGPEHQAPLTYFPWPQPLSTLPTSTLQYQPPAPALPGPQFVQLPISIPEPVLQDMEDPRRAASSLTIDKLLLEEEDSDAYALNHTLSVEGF
# In short: as §1
# Sequence of POU1 (OCT1 POU domain) (P14859 260-458): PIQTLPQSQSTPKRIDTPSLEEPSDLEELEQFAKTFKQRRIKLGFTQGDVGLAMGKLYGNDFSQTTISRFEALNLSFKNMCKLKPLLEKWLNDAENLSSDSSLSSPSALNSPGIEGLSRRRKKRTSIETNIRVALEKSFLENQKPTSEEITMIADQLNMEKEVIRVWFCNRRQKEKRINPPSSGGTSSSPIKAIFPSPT
Sequence,binding signal [1],binding signal [2],binding signal [3],binding signal [4]
AACACAAG,0.0194 % of ANNNNAAN 8-mers,0.0253 % of ANNNNAAN 8-mers,0.0219 % of ANNNNAAN 8-mers,0.0206 % of ANNNNAAN 8-mers
AGAGGAAC,0.0229 % of ANNNNAAN 8-mers,0.0339 % of ANNNNAAN 8-mers,0.0234 % of ANNNNAAN 8-mers,0.0264 % of ANNNNAAN 8-mers
ATATAAAT,0.16 % of ANNNNAAN 8-mers,0.222 % of ANNNNAAN 8-mers,0.108 % of ANNNNAAN 8-mers,0.116 % of ANNNNAAN 8-mers
ATAGGAAA,0.131 % of ANNNNAAN 8-mers,0.112 % of ANNNNAAN 8-mers,0.213 % of ANNNNAAN 8-mers,0.146 % of ANNNNAAN 8-mers
AGTCTAAG,0.0236 % of ANNNNAAN 8-mers,0.0322 % of ANNNNAAN 8-mers,0.0343 % of ANNNNAAN 8-mers,0.0297 % of ANNNNAAN 8-mers
ACGAAAAC,0.0256 % of ANNNNAAN 8-mers,0.0259 % of ANNNNAAN 8-mers,0.0289 % of ANNNNAAN 8-mers,0.0264 % of ANNNNAAN 8-mers
ACAAGAAG,0.0347 % of ANNNNAAN 8-mers,0.0316 % of ANNNNAAN 8-mers,0.0273 % of ANNNNAAN 8-mers,0.0322 % of ANNNNAAN 8-mers
AGCCAAAG,0.0286 % of ANNNNAAN 8-mers,0.0219 % of ANNNNAAN 8-mers,0.0363 % of ANNNNAAN 8-mers,0.019 % of ANNNNAAN 8-mers
AAAGAAAT,0.145 % of ANNNNAAN 8-mers,0.112 % of ANNNNAAN 8-mers,0.16 % of ANNNNAAN 8-mers,0.0958 % of ANNNNAAN 8-mers
ATAGGAAG,0.0576 % of ANNNNAAN 8-mers,0.0696 % of ANNNNAAN 8-mers,0.0585 % of ANNNNAAN 8-mers,0.0561 % of ANNNNAAN 8-mers
AGTTTAAC,0.04 % of ANNNNAAN 8-mers,0.0449 % of ANNNNAAN 8-mers,0.0375 % of ANNNNAAN 8-mers,0.033 % of ANNNNAAN 8-mers
ACAGAAAG,0.0297 % of ANNNNAAN 8-mers,0.0236 % of ANNNNAAN 8-mers,0.0281 % of ANNNNAAN 8-mers,0.0239 % of ANNNNAAN 8-mers
AGAGAAAA,0.0702 % of ANNNNAAN 8-mers,0.065 % of ANNNNAAN 8-mers,0.0574 % of ANNNNAAN 8-mers,0.0504 % of ANNNNAAN 8-mers
ACTGAAAG,0.0172 % of ANNNNAAN 8-mers,0.0196 % of ANNNNAAN 8-mers,0.0273 % of ANNNNAAN 8-mers,0.0231 % of ANNNNAAN 8-mers
AATACAAC,0.0412 % of ANNNNAAN 8-mers,0.0403 % of ANNNNAAN 8-mers,0.0336 % of ANNNNAAN 8-mers,0.0545 % of ANNNNAAN 8-mers
AGACAAAA,0.0675 % of ANNNNAAN 8-mers,0.0489 % of ANNNNAAN 8-mers,0.0808 % of ANNNNAAN 8-mers,0.0322 % of ANNNNAAN 8-mers
